Env fusion inh: blocks HIV Env-driven cell-cell fusion; HeLa-JRFL Env/CEM21 cell fusion, luciferase; inhibition, % at 12.3 µM; 1.1% of 360,000 active; AID 651610;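 active means mean replicate inhibition score of at least 50 and every replicate individually at or above 50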
GSIS activator: primary screen for activators of insulin secretion dependent on glucose, INS-1E cells, GLuc reporter luminescence; AID 743287; 0.61% of 370,000 active; INS-1E GLuc reporter insulin secretion, 2-3 h; activation, % at 16.6 µM;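 active means lowest replicate activation of at least 40%, so every replicate reaches that level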
F508del corr: correctors of CFTR F508del function in bronchial epithelial cells. CFBE cells, YFP halide quenching; stimulated with forskolin plus potentiator P3; % fluorescence drop versus neutral controls. activity (quench increase), % at 7.58 µM. 0.36% of 350,000 active. AID 720511;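 active means mean added fluorescence quench of at least 8% versus neutral control, with both replicates also reaching 8%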;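 further: cells transiently co-express mutant CFTR-F508del with the halide-sensitive YFP; corrector assay measuring rescue of mutant channel to the surface after 24 h compound exposure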
Wnt bcat act: activators of Wnt/beta-catenin signaling; Wnt/beta-catenin reporter cell assay, activator, plate reader; activation, % at 9.35 µM; 1.2% of 300,000 active; in the data active means activation above about 30%, passing the limit was not always enough
MITF act: increases MITF-driven TRPM1 promoter luciferase signal. SK-MEL-5 TRPM1-promoter luciferase, 24 h; % of positive control, neutral wells = 0. activation, % at 12.5 µM. 0.75% of 300,000 active. AID 588334;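 active means mean activation of at least 80% with every replicate also reaching 80%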
Large screens that a line does not name were inactive; [ ] = remark or other dose. The list is not random: actives were taken first. Their share in the collection is about 2.7%.

C[C@H](CO)N1C[C@H](C)[C@H](CN(C)S(=O)(=O)c2ccc(Cl)cc2)Oc2ccc(NC(=O)Cc3cn(C)c4ccccc34)cc2CC1=O	Env fusion inh inconclusive (no result: Wnt bcat act, MITF act)
C/C=C/c1ccc([C@H]2[C@@H](CO)N(CC3CCOCC3)C23CN(S(=O)(=O)CC)C3)cc1	none (no result: Env fusion inh, Wnt bcat act, MITF act)
Cc1cc(C(=O)CN2C(=O)C(=O)N(Cc3ccccc3)C2=O)c(C)n1Cc1ccccc1	F508del corr 9.4 (no result: Env fusion inh)
c1ccc(C2Oc3ccccc3C3CC(c4cccs4)=NN32)cc1 (stereo not given)	Wnt bcat act 37.8 (no result: Env fusion inh, GSIS activator)
CCOC(=O)N1CCC(NC(=O)c2ccc3c(c2)N=C(C)c2c(C)ccc(C)c2S3)CC1	F508del corr 11
COCCNC(=O)c1cc2sc3ccccc3c2s1	Wnt bcat act 46 (no result: GSIS activator, F508del corr, MITF act)
Cc1ccc(-c2cc(C(=O)N3CCOCC3)c3cc(C)ccc3n2)cc1	Wnt bcat act 31
O=c1[nH]c(CN2CCN(c3ccc(O)cc3)CC2)nc2scc(-c3ccc(Cl)cc3)c12	GSIS activator 52.8, F508del corr 13.1
C[C@H](NC(=O)[C@@H]1[C@@H](CO)[C@@H]2Cn3c(cccc3=O)[C@H]1N2Cc1ccccc1)c1ccccc1	none (no result: Env fusion inh, Wnt bcat act, MITF act)
O=C(C[C@@H]1CC[C@H](NC(=O)C2CC2)[C@@H](CO)O1)NC1CCC1	none (no result: Wnt bcat act, MITF act)
C[C@@]12C(=O)N(CC3CCCO3)CC(=O)N1[C@H]1c3cc(Cl)ccc3OC[C@@H]1[C@@H]2c1ccccc1 (stereo not given in full)	Env fusion inh 80
C[C@@H]1CN([C@H](C)CO)C(=O)c2ccccc2-c2ccccc2CO[C@H]1CN(C)C(=O)[C@H](C)c1ccccc1	none (no result: Wnt bcat act, MITF act)
COc1ccc(N/C=C(\[N+](=O)[O-])S(=O)(=O)c2ccccc2)cc1	none
CC(O)CSc1nc2c(c(=O)[nH]c(=O)n2C)n1Cc1ccccc1Cl (stereo not given)	none
COc1ccc(NC(=O)N(C)C[C@H]2Oc3c(NC(=O)c4cnccn4)cccc3C(=O)N([C@@H](C)CO)C[C@H]2C)cc1	none (no result: Env fusion inh, Wnt bcat act, MITF act)
Cc1ccccc1S(=O)(=O)N1CCCCN2[C@H](CO)[C@@H](c3ccc(-c4cncnc4)cc3)[C@@H]2C1	none (no result: Env fusion inh, Wnt bcat act, MITF act)
Cc1ccc(S(=O)(=O)N(C)C[C@H]2Oc3ccc(NC(=O)Cc4cn(C)c5ccccc45)cc3CC(=O)N([C@@H](C)CO)C[C@@H]2C)cc1	none (no result: Wnt bcat act, MITF act)
Cc1oc(-c2ccccc2F)nc1CS(=O)(=O)CC(=O)N1CCN(c2ccccc2)CC1	Env fusion inh 60.1 (no result: GSIS activator, MITF act)
C[C@H](CO)N1C[C@H](C)[C@H](CN(C)Cc2cccc(F)c2)OCc2ccccc2-c2ccccc2C1=O	Env fusion inh 75[16.7 µM] (no result: Wnt bcat act, MITF act)
N/C(=N\OC(=O)c1ccc(Cl)cc1Cl)c1ccccc1	none (no result: F508del corr, Wnt bcat act)
C[N+](C)(C)CCC(=O)N1C/C(=C/c2ccccc2)C(=O)/C(=C\c2ccccc2)C1	none
Cc1ccc(OCC(=O)Nc2ccccc2F)cc1C	Wnt bcat act 43.4, MITF act 106.6
CC[C@@]12C(=O)N(c3cccc(Br)c3)C(=O)N1[C@H](c1ccc(Br)cc1)[C@@H]1C(=O)N(C(C)(C)C)C(=O)[C@@H]12	none
CC1(C(=O)NCC2CCCCC2)CCN1C(=O)Cc1ccc(-c2ccccc2)cc1 (stereo not given)	none (no result: MITF act)
CCCCc1c(-c2ccccc2OC)ncn1Cc1ccc(C)cc1	Env fusion inh 61, GSIS activator 66 (no result: MITF act)
C[C@@H]1CN([C@H](C)CO)S(=O)(=O)c2ccc(-c3ccccc3)cc2O[C@@H]1CN(C)S(C)(=O)=O	none (no result: Wnt bcat act, MITF act)
Cc1nc2ccc(NC(=O)c3cc(S(=O)(=O)N(C)c4ccccc4)ccc3Cl)cc2s1	Env fusion inh 87.4 (no result: F508del corr, Wnt bcat act)
CCCNC(=O)[C@@H]1c2ccccc2C(=O)N(CC23CC4CC(CC(C4)C2)C3)[C@H]1c1ccc(CO)cc1	none (no result: GSIS activator, Wnt bcat act, MITF act)
CCN(c1ccccc1)c1ncnc2c1cnn2-c1ccccc1	none (no result: MITF act)
Cc1ccc(CS(=O)Cc2ccc(C(=O)NCc3ccccc3)o2)cc1 (stereo not given)	GSIS activator 43
COc1ccc(CN(C)C[C@@H]2Oc3ccc(NC(=O)Nc4ccc(OC)cc4)cc3C(=O)N([C@H](C)CO)C[C@@H]2C)cc1	Env fusion inh 63[16.7 µM] (no result: Wnt bcat act, MITF act)
CC(=C/c1ccccc1)/C=N/n1c(C)n[nH]c1=S	Env fusion inh 59
Cc1ccc(S(=O)(=O)N(C)C[C@H]2Oc3c(NC(=O)Nc4ccc(F)cc4)cccc3C(=O)N([C@@H](C)CO)C[C@H]2C)cc1	none (no result: Wnt bcat act, MITF act)
Cc1cc(=O)oc2cc(NC(=O)c3cccc(S(=O)(=O)N(C)C)c3)ccc12	MITF act 139.2
Cc1cccc(NC(=S)N/N=C/C(C)c2ccccc2)c1C (stereo not given)	Wnt bcat act 33.8
CN(CC(=O)Nc1ccc(F)cc1)C(=O)COC(=O)c1cccc(N(C)C)c1	Wnt bcat act 41.2 (no result: Env fusion inh, MITF act)
COc1ccc(CCN(C)C(=O)c2ccc(S(=O)(=O)Nc3ccccc3C)cc2)cc1OC	none (no result: MITF act)
